Data from PubChem BioAssay (EPA / NIEHS).
Where “and” joins values, the source holds several entries; their conditions need not be identical. Equal values may be shown once. Results filed as inconclusive are left out. More than one record can exist for a structure, and the calls need not agree. Calls of active or inactive are those of the source. The calls were made as follows: active = hit-call score of the fitted dose curve at least 0.9, where 1 is the maximum; inconclusive = response in the unintended direction; inactive = score below 0.9.

Assays:
[1] = molecular target: Muscarinic acetylcholine receptor M2 (Homo sapiens) (UniProt P08172); assay: NVS_GPCR_hM2: NovaScreen (NVS) G Protein-Coupled Receptor Assay for human Muscarinic, M2 Receptor (AID 2283273)
Muscarinic acetylcholine receptor M2 (Homo sapiens), sequence (P08172 whole entry, looked up): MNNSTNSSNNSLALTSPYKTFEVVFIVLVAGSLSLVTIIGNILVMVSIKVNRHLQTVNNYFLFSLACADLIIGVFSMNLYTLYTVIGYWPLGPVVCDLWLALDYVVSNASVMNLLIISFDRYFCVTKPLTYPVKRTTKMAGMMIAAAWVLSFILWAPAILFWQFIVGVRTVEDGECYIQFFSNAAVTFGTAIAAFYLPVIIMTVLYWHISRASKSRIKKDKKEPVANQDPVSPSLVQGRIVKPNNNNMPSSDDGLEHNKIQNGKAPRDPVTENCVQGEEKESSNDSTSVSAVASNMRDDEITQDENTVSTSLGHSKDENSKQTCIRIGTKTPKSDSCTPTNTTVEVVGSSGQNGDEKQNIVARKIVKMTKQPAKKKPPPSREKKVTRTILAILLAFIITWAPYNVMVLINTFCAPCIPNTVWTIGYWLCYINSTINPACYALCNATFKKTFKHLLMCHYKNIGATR
Method in brief: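 Cell-free radioligand binding using membranes from CHO cells expressing the receptor; filter-based scintillation counting after 1 hour of compound exposure. Loss of specific binding relative to DMSO baseline; primary screen at 25 uM in duplicate, actives then run in concentration series.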

[2] = molecular target: human Thromboxane A2 Receptor (TXA2), TBXA2R (gene 6915) (UniProt P21731); assay: NVS_GPCR_hTXA2: NovaScreen (NVS) G Protein-Coupled Receptor Assay for human Thromboxane A2 Receptor (TXA2) (AID 2283282);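 also: actives reduce bound radioligand signal relative to DMSO baseline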
human Thromboxane A2 Receptor (TXA2), TBXA2R (gene 6915), sequence (P21731 whole entry, looked up): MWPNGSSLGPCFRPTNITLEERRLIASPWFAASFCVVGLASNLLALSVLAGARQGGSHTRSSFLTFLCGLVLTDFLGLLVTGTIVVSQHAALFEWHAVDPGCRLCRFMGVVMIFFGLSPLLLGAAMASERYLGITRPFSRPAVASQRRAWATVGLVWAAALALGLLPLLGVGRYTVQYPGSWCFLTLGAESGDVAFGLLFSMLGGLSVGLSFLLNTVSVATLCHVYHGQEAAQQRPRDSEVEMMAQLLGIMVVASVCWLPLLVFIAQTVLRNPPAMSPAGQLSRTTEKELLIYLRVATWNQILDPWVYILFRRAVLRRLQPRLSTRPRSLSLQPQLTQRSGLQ
Method in brief: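 Cell-free radioligand binding with human platelet-derived receptor; 1 h after dosing, filter-based scintillation counting, loss of signal vs DMSO. Primary screen in duplicate at 25 uM.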

[3] = molecular target: D(1A) dopamine receptor (Homo sapiens) (UniProt P21728); assay: NVS_GPCR_hDRD1: NovaScreen (NVS) G Protein-Coupled Receptor Assay for human Dopamine Receptor D1 (DRD1) (AID 2283269)
D(1A) dopamine receptor (Homo sapiens), sequence (P21728 whole entry, looked up): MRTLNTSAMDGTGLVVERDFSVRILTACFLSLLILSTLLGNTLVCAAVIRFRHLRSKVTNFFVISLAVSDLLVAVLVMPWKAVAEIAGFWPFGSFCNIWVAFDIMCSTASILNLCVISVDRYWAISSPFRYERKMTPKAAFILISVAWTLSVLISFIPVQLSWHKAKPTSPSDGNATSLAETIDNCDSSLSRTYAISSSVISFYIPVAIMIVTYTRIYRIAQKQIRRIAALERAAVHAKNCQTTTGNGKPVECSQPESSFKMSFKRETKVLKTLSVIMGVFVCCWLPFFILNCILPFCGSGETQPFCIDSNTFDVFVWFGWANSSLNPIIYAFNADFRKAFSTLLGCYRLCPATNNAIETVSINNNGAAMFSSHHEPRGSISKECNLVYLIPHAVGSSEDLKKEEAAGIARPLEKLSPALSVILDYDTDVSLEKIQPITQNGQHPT
Method in brief: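 HEK293-derived receptor preparation; radioligand competitive displacement; 1 h; filtration + scintillation counting. DMSO = negative control/baseline. Primary: 25 uM, duplicate; secondary: concentration–response for actives.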

[4] = molecular target: human Neurokinin, NK2 Receptor, TACR2 (gene 6865) (UniProt P21452); assay: NVS_GPCR_hNK2: NovaScreen (NVS) G Protein-Coupled Receptor Assay for human Neurokinin, NK2 Receptor (AID 2283278);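 also: actives reduce bound radioligand signal relative to DMSO baseline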
human Neurokinin, NK2 Receptor, TACR2 (gene 6865), sequence (P21452 whole entry, looked up): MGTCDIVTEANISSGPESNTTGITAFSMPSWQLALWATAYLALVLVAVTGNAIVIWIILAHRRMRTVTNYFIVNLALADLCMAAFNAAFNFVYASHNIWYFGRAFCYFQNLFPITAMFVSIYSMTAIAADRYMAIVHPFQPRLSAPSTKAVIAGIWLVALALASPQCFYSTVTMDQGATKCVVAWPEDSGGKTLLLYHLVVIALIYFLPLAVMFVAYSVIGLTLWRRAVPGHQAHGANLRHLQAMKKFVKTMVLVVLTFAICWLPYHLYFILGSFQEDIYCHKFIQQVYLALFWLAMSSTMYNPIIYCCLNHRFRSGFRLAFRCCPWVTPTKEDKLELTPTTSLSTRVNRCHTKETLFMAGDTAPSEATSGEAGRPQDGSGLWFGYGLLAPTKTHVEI
Method in brief: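 Filter-based scintillation counting measured radioligand bound to receptor extracted from CHO cells, 4 hours after compound addition. Chemicals screened first at 25 uM in duplicate, with actives retested in concentration series relative to DMSO.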

[5] = molecular target: human Dopamine Receptor D2 (DRD2), DRD2 (gene 1813) (UniProt P14416); assay: NVS_GPCR_hDRD2s: NovaScreen (NVS) G Protein-Coupled Receptor Assay for human Dopamine Receptor D2 (DRD2) (AID 2283266)
human Dopamine Receptor D2 (DRD2), DRD2 (gene 1813), sequence (P14416 whole entry, looked up): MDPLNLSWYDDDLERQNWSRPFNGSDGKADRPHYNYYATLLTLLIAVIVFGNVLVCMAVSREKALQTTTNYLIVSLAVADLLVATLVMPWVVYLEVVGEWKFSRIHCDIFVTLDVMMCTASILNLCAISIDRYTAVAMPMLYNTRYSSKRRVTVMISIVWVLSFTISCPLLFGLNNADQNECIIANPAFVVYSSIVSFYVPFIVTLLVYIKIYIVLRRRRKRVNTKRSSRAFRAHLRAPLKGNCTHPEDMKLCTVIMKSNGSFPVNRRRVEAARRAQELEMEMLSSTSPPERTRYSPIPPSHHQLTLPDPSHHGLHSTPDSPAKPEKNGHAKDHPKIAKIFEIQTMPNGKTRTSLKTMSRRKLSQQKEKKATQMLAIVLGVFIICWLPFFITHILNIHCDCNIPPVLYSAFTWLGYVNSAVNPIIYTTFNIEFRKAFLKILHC
Method in brief: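 Radioligand displacement used human DRD2 membranes extracted from CHO cells and was read by filter-based scintillation counting after 1.5 hours. Primary screening was in duplicate at 25 uM. Loss of signal versus DMSO was fitted, with concentration series in follow-up.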

[6] = molecular target: human Leukotriene B4 Receptor 1 (LTB4-BLT1), LTB4R (gene 1241) (UniProt Q15722); assay: NVS_GPCR_hLTB4_BLT1: NovaScreen (NVS) G Protein-Coupled Receptor Assay for human Leukotriene B4 Receptor 1 (LTB4-BLT1) (AID 2283271)
Method in brief: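 Radioligand displacement binding on receptor extracted from human neutrophils, cell-free, 1 h after dosing; filter-based scintillation counting. Primary screen in duplicate at 25 uM, actives retested in concentration-response up to 50 uM; loss of signal versus DMSO.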

[7] = molecular target: human Muscarinic, M4 Receptor, CHRM4 (gene 1132) (UniProt P08173); assay: NVS_GPCR_hM4: NovaScreen (NVS) G Protein-Coupled Receptor Assay for human Muscarinic, M4 Receptor (AID 2283274)
human Muscarinic, M4 Receptor, CHRM4 (gene 1132), sequence (P08173 whole entry, looked up): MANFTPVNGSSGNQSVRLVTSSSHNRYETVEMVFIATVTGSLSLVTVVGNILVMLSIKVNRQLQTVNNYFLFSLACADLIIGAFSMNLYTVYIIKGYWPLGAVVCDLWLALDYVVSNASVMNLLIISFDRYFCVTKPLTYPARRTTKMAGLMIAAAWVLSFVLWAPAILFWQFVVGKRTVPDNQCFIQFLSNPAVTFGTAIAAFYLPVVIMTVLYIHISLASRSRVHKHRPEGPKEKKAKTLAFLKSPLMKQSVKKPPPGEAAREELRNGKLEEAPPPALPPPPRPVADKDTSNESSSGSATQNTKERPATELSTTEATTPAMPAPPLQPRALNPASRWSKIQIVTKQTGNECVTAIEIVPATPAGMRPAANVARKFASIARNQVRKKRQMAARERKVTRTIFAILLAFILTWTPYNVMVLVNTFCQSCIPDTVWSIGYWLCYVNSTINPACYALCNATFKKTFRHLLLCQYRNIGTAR
Method in brief: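 Cell-free radioligand displacement using CHO-derived human M4 receptor protein, 1 h after dosing; bound radioactivity by filtration and scintillation counting. Primary screen single 25 uM duplicate, actives followed in concentration series.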

[8] = molecular target: Muscarinic acetylcholine receptor M5 (Homo sapiens) (UniProt P08912); assay: NVS_GPCR_hM5: NovaScreen (NVS) G Protein-Coupled Receptor Assay for human Muscarinic, M5 Receptor (AID 2283275)
Method in brief: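 Radioligand displacement on CHO-derived membrane preparations, 1 h, filter-based scintillation counting. Single-concentration duplicate screen at 25 uM; hits (e.g. 30% inhibition) retested in singleton concentration-response up to 50 uM. Loss of binding fitted versus DMSO.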

[9] = molecular target: human Neuropeptide Receptor Y1 (NPY1), NPY1R (gene 4886) (UniProt P25929); assay: NVS_GPCR_hNPY1: NovaScreen (NVS) G Protein-Coupled Receptor Assay for human Neuropeptide Receptor Y1 (NPY1) (AID 2283276)
human Neuropeptide Receptor Y1 (NPY1), NPY1R (gene 4886), sequence (P25929 whole entry, looked up): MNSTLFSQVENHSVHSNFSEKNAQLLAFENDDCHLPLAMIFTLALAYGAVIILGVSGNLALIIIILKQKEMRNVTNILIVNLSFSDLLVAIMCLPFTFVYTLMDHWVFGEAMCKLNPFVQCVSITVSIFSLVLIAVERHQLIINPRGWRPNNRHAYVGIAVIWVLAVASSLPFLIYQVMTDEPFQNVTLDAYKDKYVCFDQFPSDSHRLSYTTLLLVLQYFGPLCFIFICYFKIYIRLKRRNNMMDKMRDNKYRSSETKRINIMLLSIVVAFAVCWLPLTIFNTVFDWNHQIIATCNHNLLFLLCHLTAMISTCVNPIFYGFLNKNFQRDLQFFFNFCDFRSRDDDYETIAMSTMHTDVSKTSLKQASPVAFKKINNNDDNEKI
Method in brief: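 Cell-free radioligand binding using receptor extracted from SK-N-MC cells, 1 h incubation, filter-based scintillation counting. Primary screen single concentration 25 uM in duplicate; actives followed in concentration series. Loss of bound signal scored versus DMSO.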

[10] = molecular target: human Opioid Receptor Delta 1 (Opiate D1), OPRD1 (gene 4985) (UniProt P41143); assay: NVS_GPCR_hOpiate_D1: NovaScreen (NVS) G Protein-Coupled Receptor Assay for human Opioid Receptor Delta 1 (Opiate D1) (AID 2283280)
human Opioid Receptor Delta 1 (Opiate D1), OPRD1 (gene 4985), sequence (P41143 whole entry, looked up): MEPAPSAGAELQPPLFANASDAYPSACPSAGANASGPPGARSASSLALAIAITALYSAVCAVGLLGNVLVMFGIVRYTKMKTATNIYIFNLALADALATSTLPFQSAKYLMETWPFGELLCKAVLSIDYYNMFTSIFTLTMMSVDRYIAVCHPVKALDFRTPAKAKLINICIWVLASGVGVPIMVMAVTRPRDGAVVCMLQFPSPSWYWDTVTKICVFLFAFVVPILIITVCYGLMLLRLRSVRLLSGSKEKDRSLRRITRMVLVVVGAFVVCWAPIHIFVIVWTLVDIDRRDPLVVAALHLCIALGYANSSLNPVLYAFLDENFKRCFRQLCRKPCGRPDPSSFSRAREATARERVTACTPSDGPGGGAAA
Method in brief: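 Radioligand displacement on membranes from CHO cells expressing the receptor, read by filter scintillation counting 1 h after dosing. Duplicate single-point screen at 25 uM, then concentration series for actives; loss of signal versus DMSO.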

[11] = molecular target: human Orphanin, Opioid Related Nociceptin Receptor 1 (ORL1), OPRL1 (gene 4987) (UniProt P41146); assay: NVS_GPCR_hORL1: NovaScreen (NVS) G Protein-Coupled Receptor Assay for human Orphanin, Opioid Related Nociceptin Receptor 1 (ORL1) (AID 2283283)
human Orphanin, Opioid Related Nociceptin Receptor 1 (ORL1), OPRL1 (gene 4987), sequence (P41146 whole entry, looked up): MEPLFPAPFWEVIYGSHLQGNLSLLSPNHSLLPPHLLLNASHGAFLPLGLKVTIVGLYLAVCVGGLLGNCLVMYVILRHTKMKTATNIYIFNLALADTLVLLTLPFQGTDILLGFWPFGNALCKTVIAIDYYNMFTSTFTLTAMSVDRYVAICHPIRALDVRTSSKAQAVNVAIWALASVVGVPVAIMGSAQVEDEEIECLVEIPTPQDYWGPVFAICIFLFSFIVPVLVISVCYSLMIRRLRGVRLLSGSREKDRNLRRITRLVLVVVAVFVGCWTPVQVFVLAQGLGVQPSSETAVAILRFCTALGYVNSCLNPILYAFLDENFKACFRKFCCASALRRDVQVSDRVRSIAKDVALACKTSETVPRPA
Method in brief: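 Filter-based radioligand displacement with receptor extracted from HEK293 cells, read 1 hour after dosing by scintillation counting. Duplicate single-point screen at 25 uM; qualifying chemicals then run in concentration-response to 50 uM, analysed relative to DMSO.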

[12] = molecular target: rat Serotonin, 5-Hydroxytryptamine Receptor 1 (5HT1), Non-Selective Binding, Htr1a (gene 24473) (UniProt P19327); assay: NVS_GPCR_r5HT1_NonSelective: NovaScreen (NVS) G Protein-Coupled Receptor Assay for rat Serotonin, 5-Hydroxytryptamine Receptor 1 (5HT1), Non-Selective Binding (AID 2283286)
Method in brief: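 Rat cortical membranes, radioligand displacement, 1 h incubation, read by filter scintillation. Primary screen in duplicate at 25 uM. Hits (e.g. ≥30% inhibition) went to concentration-response up to 50 uM, fitted as loss of binding versus DMSO.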

[13] = system: rabbit Platelet Activating Factor Receptor (PAF), gene 100354046; assay: NVS_GPCR_rabPAF: NovaScreen (NVS) G Protein-Coupled Receptor Assay for rabbit Platelet Activating Factor Receptor (PAF) (AID 2283287)
Method in brief: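 Rabbit platelet membrane preparation; radioligand displacement read by filter-based scintillation counting 1 h after dosing, loss of signal versus DMSO. Primary screen in duplicate at 25 uM, actives followed up in concentration series.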

[14] = molecular target: rat Adrenergic, Alpha 1, Non-selective Receptor (Adra1), Adra1a (gene 29412) (UniProt P43140); assay: NVS_GPCR_rAdra1_NonSelective: NovaScreen (NVS) G Protein-Coupled Receptor Assay for rat Adrenergic, Alpha 1, Non-selective Receptor (Adra1) (AID 2283289)
Method in brief: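 Rat forebrain membranes; radioligand displacement read by filter-based scintillation counting 1 h after dosing. Primary screen in duplicate at 25 uM; hits (e.g. ≥30% inhibition) rerun as concentration–response to 50 uM max. Fitted versus DMSO.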

[15] = molecular target: human Opioid Receptor Mu (Opiate Mu), OPRM1 (gene 4988) (UniProt P35372); assay: NVS_GPCR_hOpiate_mu: NovaScreen (NVS) G Protein-Coupled Receptor Assay for human Opioid Receptor Mu (Opiate Mu) (AID 2283290);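 also: hits lower bound tracer signal versus DMSO meaning displacement of the ligand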
human Opioid Receptor Mu (Opiate Mu), OPRM1 (gene 4988), sequence (P35372 whole entry, looked up): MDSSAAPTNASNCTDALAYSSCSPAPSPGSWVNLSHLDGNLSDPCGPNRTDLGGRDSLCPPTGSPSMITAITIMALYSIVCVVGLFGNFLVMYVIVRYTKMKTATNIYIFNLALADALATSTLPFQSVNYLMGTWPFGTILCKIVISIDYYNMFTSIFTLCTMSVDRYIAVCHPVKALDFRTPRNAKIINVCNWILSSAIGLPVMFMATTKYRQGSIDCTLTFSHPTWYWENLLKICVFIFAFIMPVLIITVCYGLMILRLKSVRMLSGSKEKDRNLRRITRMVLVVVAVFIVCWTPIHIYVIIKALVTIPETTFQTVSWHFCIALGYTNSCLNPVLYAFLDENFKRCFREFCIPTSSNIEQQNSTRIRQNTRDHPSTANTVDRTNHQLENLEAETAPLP
Method in brief: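 CHO-derived receptor protein, cell-free; radioligand displacement, filtration + scintillation counting, read at 2.5 h. DMSO = negative control/baseline. Primary: 25 uM single conc, duplicate; secondary: concentration series.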

[16] = molecular target: guinea pig Bradykinin Receptor B2 (BK2), BDKRB2 (gene 100135486) (UniProt O70526); assay: NVS_GPCR_gBK2: NovaScreen (NVS) G Protein-Coupled Receptor Assay for guinea pig Bradykinin Receptor B2 (BK2) (AID 2283292)
guinea pig Bradykinin Receptor B2 (BK2), BDKRB2 (gene 100135486), sequence (O70526 whole entry, looked up): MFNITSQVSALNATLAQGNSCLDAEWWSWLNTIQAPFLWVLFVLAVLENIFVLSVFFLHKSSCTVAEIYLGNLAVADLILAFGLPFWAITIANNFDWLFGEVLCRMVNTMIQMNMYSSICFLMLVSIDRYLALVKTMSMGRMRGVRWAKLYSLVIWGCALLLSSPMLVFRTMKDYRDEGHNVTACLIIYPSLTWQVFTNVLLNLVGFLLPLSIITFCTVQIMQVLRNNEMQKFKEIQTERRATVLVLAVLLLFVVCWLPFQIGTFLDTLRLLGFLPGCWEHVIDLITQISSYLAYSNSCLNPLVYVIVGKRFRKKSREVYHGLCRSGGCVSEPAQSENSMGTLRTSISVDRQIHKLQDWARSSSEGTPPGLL
Method in brief: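 Radioligand displacement on guinea pig ileum membranes for 1 h, read by filter-based scintillation counting; loss of signal relative to DMSO. Compounds were screened in duplicate at 25 uM, and those passing the threshold were retested in concentration-response up to 50 uM.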

[17] = molecular target: guinea pig Serotonin, 5-Hydroxytryptamine Receptor 4 (5HT4), HTR4 (gene 100135548) (UniProt O70528); assay: NVS_GPCR_g5HT4: NovaScreen (NVS) G Protein-Coupled Receptor Assay for guinea pig Serotonin, 5-Hydroxytryptamine Receptor 4 (5HT4) (AID 2283294)
guinea pig Serotonin, 5-Hydroxytryptamine Receptor 4 (5HT4), HTR4 (gene 100135548), sequence (O70528 whole entry, looked up): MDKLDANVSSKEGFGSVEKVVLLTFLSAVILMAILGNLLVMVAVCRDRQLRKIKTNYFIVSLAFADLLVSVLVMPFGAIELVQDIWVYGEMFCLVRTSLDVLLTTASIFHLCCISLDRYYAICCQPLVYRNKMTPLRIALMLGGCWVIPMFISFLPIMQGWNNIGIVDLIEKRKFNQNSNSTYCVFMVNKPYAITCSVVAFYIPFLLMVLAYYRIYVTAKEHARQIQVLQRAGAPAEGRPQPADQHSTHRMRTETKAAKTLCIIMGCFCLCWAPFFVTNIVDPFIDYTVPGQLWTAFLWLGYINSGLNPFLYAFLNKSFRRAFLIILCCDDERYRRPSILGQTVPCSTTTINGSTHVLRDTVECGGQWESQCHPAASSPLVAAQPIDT
Method in brief: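 Guinea pig striatal membranes; radioligand competitive displacement, filtration and scintillation counting after 1 h. Primary screen in duplicate at 25 uM; actives then tested in concentration series; loss of binding signal fitted relative to DMSO.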

[18] = molecular target: rat Serotonin, 5-Hydroxytryptamine Receptor (5HT), Non-Selective Binding, Htr1a (gene 24473) (UniProt P19327); assay: NVS_GPCR_r5HT_NonSelective: NovaScreen (NVS) G Protein-Coupled Receptor Assay for rat Serotonin, 5-Hydroxytryptamine Receptor (5HT), Non-Selective Binding (AID 2283295)
Method in brief: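 Radioligand displacement on rat cortical membranes, 1 h incubation, filter-based scintillation counting. Primary duplicates at 25 uM, actives retested in concentration series; loss of signal fitted against DMSO as baseline.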

[19] = molecular target: human Dopamine Receptor D4.4 (DRD4.4), DRD4 (gene 1815) (UniProt P21917); assay: NVS_GPCR_hDRD4.4: NovaScreen (NVS) G Protein-Coupled Receptor Assay for human Dopamine Receptor D4.4 (DRD4.4) (AID 2283264)
Method in brief: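 Radioligand displacement on human DRD4.4 from CHO-derived membranes, 1 hour incubation, bound counts read by filtration and scintillation. Primary screen in duplicate at 25 uM; actives followed up in concentration series.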

[20] = molecular target: Neuropeptide Y receptor type 2 (Homo sapiens) (UniProt P49146); assay: NVS_GPCR_hNPY2: NovaScreen (NVS) G Protein-Coupled Receptor Assay for human Neuropeptide Receptor Y2 (NPY2) (AID 2283277)
Method in brief: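 Radioligand binding on membranes extracted from SK-N-MC cells, cell-free, read 1 h after dosing by filter-based scintillation counting. Loss of signal vs DMSO. Primary screen in duplicate at 25 uM; actives followed up in concentration-response up to 50 uM.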

Question: With `CC(=O)c1cccnc1` as the compound, how does the outcome [1] read?
Answer: inactive

Question: `Cc1cc(O)c(C)c(C)c1O` was tested. Which outcome [2] did it give?
Answer: inactive

Question: Which results are given for `O=S1(=O)CC(Cl)(Cl)C(Cl)(Cl)C1`?
Answer: AC50 [3]: 20.1 µM (active); outcome [4]: inactive; outcome [2]: inactive

Question: With `Cc1cc(N)n(-c2ccccc2)n1` as the compound, how does the AC50 [1] read?
Answer: 13.9 µM (active)

Question: With `CCC(=O)OC/C=C(\C)CCC=C(C)C` as the compound, how does the outcome [3] read?
Answer: inactive

Question: Which outcome [3] does the source give for `CC(=O)OCC=C(C)CCC=C(C)CCC=C(C)C` here?
Answer: inactive

Question: Which outcome [2] does the source give for `CC/C=C\C#N` here?
Answer: inactive

Question: How did the AC50 [5] turn out when `O=C(c1ccc(OCCN2CCCCC2)cc1)c1c(-c2ccc(O)cc2)sc2cc(O)ccc12` was run?
Answer: 1.07 µM (active)

Question: And the AC50 [3]?
Answer: 0.948 µM (active)

Question: And the outcome [6]?
Answer: inactive

Question: What about the AC50 [1] of the same compound?
Answer: 2.92 µM (active)

Question: What about the AC50 [7] of the same compound?
Answer: 4.93 µM (active)

Question: What about the AC50 [8] of the same compound?
Answer: 3.7 µM (active)

Question: What about the AC50 [9] of the same compound?
Answer: 7.83 µM (active)

Question: What about the AC50 [4] of the same compound?
Answer: 3.58 µM (active)

Question: What about the AC50 [10] of the same compound?
Answer: 5.28 µM (active)

Question: And the AC50 [11]?
Answer: 0.982 µM (active)

Question: And the AC50 [12]?
Answer: 18.5 µM (active)

Question: And the AC50 [13]?
Answer: 12.1 µM (active)

Question: What about the AC50 [14] of the same compound?
Answer: 1.49 µM (active)

Question: And the AC50 [15]?
Answer: 711 nM (active)

Question: What about the outcome [16] of the same compound?
Answer: inactive

Question: And the AC50 [17]?
Answer: 4.36 µM (active)

Question: And the AC50 [18]?
Answer: 5.24 µM (active)

Question: `O=C1OC2(c3ccc(O)cc3Oc3cc(O)ccc32)c2ccccc21` was tested. Which outcome [4] did it give?
Answer: inactive

Question: Which outcome [3] does the source give for `N#CCCCC(C#N)CCC#N` (stereo not drawn) here?
Answer: inactive

Question: `CC(C)(O)CCc1ccccc1` was tested. Which outcome [3] did it give?
Answer: inactive

Question: How did the outcome [2] turn out when `Cc1cccc(O)c1` was run?
Answer: inactive

Question: With `CCCCOCCOCCO` as the compound, how does the outcome [4] read?
Answer: inactive

Question: `COc1ccccc1NC(=O)CC(C)=O` was tested. Which outcome [2] did it give?
Answer: inactive

Question: For `CC(C)(C)c1cc(CCC(=O)OCCSCCOC(=O)CCc2cc(C(C)(C)C)c(O)c(C(C)(C)C)c2)cc(C(C)(C)C)c1O`, which outcome [2] is on record?
Answer: inactive

Question: `c1ccc2c(c1)-c1ccc3ccc4cccc5cc-2c1c3c45` was tested. Which outcome [3] did it give?
Answer: inactive

Question: What about the AC50 [15] of the same compound?
Answer: 3450 nM (active)

Question: With `CCOC(=O)C=Cc1ccccc1` as the compound, how does the AC50 [1] read?
Answer: 38.6 µM (active)

Question: Which AC50 [15] does the source give for `C#C[C@]1(O)CC[C@H]2[C@@H]3CCc4cc(O)ccc4[C@H]3CC[C@@]21C` here?
Answer: 25 µM (active) and 6.05 µM (active)

Question: And the outcome [15]?
Answer: inactive

Question: And the AC50 [17]?
Answer: 2.64 µM (active)

Question: `C=C1CC[C@H]2O[C@]2(C)CC[C@@H]2[C@@H]1CC2(C)C` was tested. Which outcome [3] did it give?
Answer: inactive

Question: Which results are given for `CC/C(=C(\c1ccccc1)c1ccc(OCCN(C)C)cc1)c1ccccc1`?
Answer: outcome [19]: inactive; outcome [5]: inactive; AC50 [1]: 19.3 µM (active); AC50 [7]: 10.1 µM (active); AC50 [8]: 7.13 µM (active); AC50 [20]: 11.9 µM (active); AC50 [4]: 6.84 µM (active); outcome [4]: inactive; outcome [10]: inactive; AC50 [11]: 9.83 µM (active); outcome [13]: inactive; outcome [15]: inactive; outcome [16]: inactive
